p53 reactivation = re-activators of mutant p53; Potency, µM (highest dose often 92.2 µM), hits mostly activators; AID 504706; H1299 p53-A138V BP100-luciferase reporter, luminescence, 24 h; 320,000 compounds, 0.063% hits; further: nearly all actives have a fitted effect of over 45% in size
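p53-null H1299 cells stably carrying temperature-sensitive p53-A138V and a BP100-luciferase reporter were pinned with compounds (4-point, 1:5 series) and held 24 hrs at 37 deg C. Luminescence was read 10 min after detection reagent.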
ELG1 DNA repair = inhibitors of ELG1-dependent DNA repair in HEK293T cells | HEK293T ELG1-luciferase reporter, luminescence, 16 h; DNA damage induced by 5-fluorouridine | Potency, µM (titrated, usually from 46.1 µM), actives largely listed as inhibitors | 330,000 compounds, 2.3% hits | AID 504467; further: nearly all actives have a fitted effect of over 55% in size
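Overnight (16 hr) co-exposure of 2,000 cells/well to 5-fluorouridine and compound at 37 °C preceded detection. Luciferase was quantified via ONE-Glo luminescence; loss of signal denotes inhibition.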
BRCA1 expr act = BRCA1 expression activation; MCF7-BRCA1-FFLuc reporter, luminescence, 48 h; response scale: scaled: vehicle 0%, 10 µM genistein 100%; Potency, µM (top dose mostly 46.1 µM), most hits filed as activators; 380,000 compounds, 1.1% hits; AID 624202; further: nearly all actives have a fitted effect of over 80% in size
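48 h compound treatment of MCF7-BRCA1-FFLuc cells (phenol-red free MEM, 37 °C), then 15 min with luciferase substrate and luminescence imaging.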
Giardia killer = Giardia lamblia killing. Giardia lamblia trophozoite viability. activity change, % at 7.66 µM, hits read low. 340,000 compounds, 0.15% hits. AID 540267; in the data active means activity change below about -80%; inconclusive means between about -30% and that limit;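 further: parasites exposed to compound for two days anaerobically before the ATP read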
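Killing of trophozoites was scored by loss of ATP luminescence after a 48 hrs anaerobic exposure to compounds at 37 deg C, using 100 cells per well.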
Gal4-VP16 FLuc = Gal4-VP16 reporter inhibition counter-screen. Drosophila S2 Gal4-VP16 UAS-luciferase, luminescence, 20 h. Potency, µM (doses to about 53.6 µM), actives largely listed as inhibitors. 310,000 compounds, 3.5% hits;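 further: Gal4-VP16 expression switched on by copper sulfate through the metallothionein promoter; nearly all actives have a fitted effect of over 50% in size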
RORg inh = blocks mouse ROR gamma transcriptional activity | 310,000 compounds, 5.4% hits | Drosophila S2 Gal4-RORgamma UAS-luciferase reporter, 20 h | Potency, µM (titrated, usually from 53.6 µM), actives largely listed as inhibitors | P51450; further: nearly all actives have a fitted effect of over 60% in size
Target sequence (P51450 whole entry, looked up, the tested form may be a part): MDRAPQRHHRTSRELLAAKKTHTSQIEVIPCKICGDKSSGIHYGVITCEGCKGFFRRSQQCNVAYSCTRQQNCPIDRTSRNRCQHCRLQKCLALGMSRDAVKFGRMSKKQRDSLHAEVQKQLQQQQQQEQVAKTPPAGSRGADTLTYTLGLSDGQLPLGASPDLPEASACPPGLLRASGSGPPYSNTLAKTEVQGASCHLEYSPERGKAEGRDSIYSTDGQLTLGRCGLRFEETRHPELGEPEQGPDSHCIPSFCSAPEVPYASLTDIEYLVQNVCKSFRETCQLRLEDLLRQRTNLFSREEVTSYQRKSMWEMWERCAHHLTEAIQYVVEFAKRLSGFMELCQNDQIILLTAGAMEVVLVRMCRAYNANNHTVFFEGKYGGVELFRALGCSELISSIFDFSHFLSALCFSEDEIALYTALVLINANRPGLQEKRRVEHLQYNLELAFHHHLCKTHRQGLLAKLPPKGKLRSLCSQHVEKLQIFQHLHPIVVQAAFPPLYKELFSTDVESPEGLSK
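Read-out: Photinus luciferase luminescence; inhibitors lower reporter signal. Insect Schneider cells with Gal4-ROR gamma fusion under metallothionein promoter, UAS reporter; 700 uM final copper sulfate induction, 20 hr, ambient temperature.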
Hits are given with their value; - = inactive; ? = inconclusive; . = not tested or not shown; ! = repeats disagree; [ ] = remark or other dose. This is a sample that favours compounds with a hit; in the whole collection about 7.6% have one here. Unless noted, the call rests on the fitted dose curve; in most records, active means well fitted curve in the direction sought with a large enough effect; inconclusive means small, poorly fitted or top-dose-only effect, or another doubt; inactive means no such curve, though single readings can be large; an effect the other way counts as inactive or inconclusive.

SMILES	p53 reactivation	ELG1 DNA repair	BRCA1 expr act	Giardia killer	Gal4-VP16 FLuc	RORg inh
Cc1cc(N/N=C/c2ccc(O)cc2O)nc(-c2ccccc2O)n1	?	10µM	-	?	-	-[10 µM]
O=C(Nc1ccc(Cl)c(S(=O)(=O)N2CCOCC2)c1)c1ccc2c(c1)OCCO2	-	23µM	-	-	-	?
Cc1ccc(-n2cc(CN3CCN(Cc4nccn4C)CC3)c(-c3cccc(C)c3)n2)cc1	-	?	-	-	-	10µM
CCOC(=O)c1nc(Nc2ccc(N3CCOCC3)cc2)c2ccccc2n1	-	?	-	-	-	-
Cc1cc(N/N=C/c2cccc([N+](=O)[O-])c2)nc(-n2nc(C)cc2C)n1	-	-	-	-	1µM	0.11µM
Cc1noc2ncnc(Sc3ccccc3Cl)c12	-	-	-	-	-	-
Fc1cccc(CNC2CCN(CCc3ccccc3)CC2)c1	.	-	-	-	-	-
COc1ccc(NC(=O)c2cc(C)on2)cc1OC	-	-	-	-	-	-
NC(=O)C(OC(=O)CNC(=O)C1CCCCC1)c1ccccc1 (stereo not drawn)	.	.	-	-	.	.
Cc1ccc(N(CC(=O)N2CCCCC2)S(=O)(=O)c2ccc(C)cc2)cc1	-	-	-	-	-	-
O=C(Nc1nnc(-c2ccc3c(c2)CCCC3)o1)c1c(F)cccc1F	-	?	-	-	4.47µM	0.501µM
O=C(Nc1ccccc1Cl)c1cc(C2CCCN(C(=O)c3ccc4c(c3)CCO4)C2)on1 (stereo not drawn)	.	.	-	.	.	.
COc1cc(NC(=O)c2cc([N+](=O)[O-])ccc2NC(=O)CNC2CCCCC2)cc(OC)c1	-	21µM	-	-	-	-
CCOC(=O)N/N=C\c1cccc(OC)c1	-	?	-	-	-	-
CCC1=NN(C(=O)Cc2ccc(OC)cc2)C(O)(C(F)(F)F)C1 (stereo not drawn)	-	-	-	-	?	11µM
CC(C)(C)OC(=O)N1CCC(NC(=O)c2nc[nH]c2C(=O)NCc2ccccc2)CC1	-	-	-	-	.	.
CSCCC(NC(=O)C1CCCCC1)c1nc2ccccc2[nH]1 (stereo not drawn)	-	-	-	-	-	-
CN(C)S(=O)(=O)c1cccc(NC(=S)Nc2cccc3cnccc23)c1	-	21µM	-	-	?	?
Cc1ccc(NS(=O)(=O)c2cc3c4c(cccc4c2)C(=O)NC3=O)cc1C	-	16.4µM	-	-	?	?
O=C(NN=C1CCCC1)c1sc2ccccc2c1Cl	-	?	-	-	?	11.2µM
Nc1nnc(CC(=O)Nc2ccccc2)s1	-	-	-	-	-	-
CC(C)(C)NCC(=Cc1ccccc1)C(=O)c1ccccc1	.	.	-	-	.	.
CCCCCCCCCn1c2c(c(=N)c3c1CCC3)CCCC2	-	?	-	-	?	4µM
CCCCCC1CCC(C(=O)N2CCOCC2)CC1 (stereo not drawn)	-	-	-	-	-	-
O=C(CSc1nc2ccc([N+](=O)[O-])cc2[nH]1)NC1CCCCCC1	-	16µM	-	-	?	?
SMILES	p53 reactivation	ELG1 DNA repair	BRCA1 expr act	Giardia killer	Gal4-VP16 FLuc	RORg inh
Cc1[nH]n(C(N)=S)c(=O)c1C(c1ccccc1)C(C#N)C#N (stereo not drawn)	-	?	-	-	10µM	10µM
COc1ccccc1CNC(=S)Nc1cc(C)ccc1C	-	-	-	-	?	3.2µM
CC(C)(C)c1ccc(C(=O)NNC(=S)NC(=O)c2cccnc2)cc1	-	?	-	-	?	2.8µM
O=C(NCc1ccccc1)c1ccc(C2SCC(=O)N2Cc2ccccc2)cc1 (stereo not drawn)	-	16µM	-	-	?	-
CCN(c1ccccc1)S(=O)(=O)c1ccc(NC(=S)NC(=O)c2cccs2)cc1	-	13µM	-	-	7.1µM	3.2µM
C[C@H](NC(=O)c1[nH]cnc1C(=O)N[C@H](C)c1ccccc1)c1ccccc1	-	-	-	-	.	.
COc1ccc(S(=O)(=O)N(C)c2ccc(C(=O)Nc3cccnc3)cc2)cc1OC	-	20.6µM	-	-	-	-
CCC(C)(C)n1nnnc1C(c1ccccc1)N1CCN(Cc2ccccc2)CC1 (stereo not drawn)	-	-	-	-	-	-
Cc1ccc(C)c(Cc2c(C)nc(C)[nH]c2=O)c1	-	-	-	-	-	-
O=C(NCc1ccccn1)Nc1ccccc1Cl	-	?	-	-	-	-
Cc1cc(Cl)ccc1NC(=S)NCc1ccc(F)cc1	-	?	-	-	7.1µM	6.3µM
CCCCc1ccc(NC(=O)C2CCCC2)cc1	.	.	?	-	.	.
Cc1cccc(NC(=O)c2cc([N+](=O)[O-])ccc2NCC2CCCO2)n1 (stereo not drawn)	-	15µM	-	-	-	-
CN(C(=O)CSc1nc(N)c2c3c(sc2n1)CSC(C)(C)C3)c1ccccc1	-	21µM	-	-	-	-
COc1ccc(OC)c(NC(=S)NCCC(c2ccccc2)c2ccccc2)c1	.	.	-	-	.	.
CCOc1cc(NC(=S)NCCCN2CCOCC2)c(OCC)cc1NC(=O)c1cccc(C)c1	-	-	-	-	-	-
CCNc1nc2c(c(=O)[nH]c(=O)n2C)n1CCCc1ccccc1	-	-	-	-	-	-
C=CCN=C1NN=C(c2cc(C)n(CCOC)c2C)CS1	-	?	-	-	-	1µM
COC(=O)c1ccc(/C=C(\C#N)C(=O)NC(C)c2ccccc2)cc1 (stereo not drawn)	-	?	-	-	4.5µM	0.5µM
O=C1Nc2ccccc2C(O)(C(=O)N2CCCCC2)N1c1ccccc1 (stereo not drawn)	-	-	-	-	-	-
COc1ccc(N(Cc2cc3ccc(C)cc3[nH]c2=O)C(C)=O)cc1	-	-	-	-	-	-
Cc1cc(C)nc(N/N=C/c2cccc([N+](=O)[O-])c2)n1	-	-	-	-	-	-
CC(C)(C)C(=O)Nc1nnc(Cc2ccccc2)s1	-	?	-	-	-	12.6µM
O=C(Cn1cnc2c(cnn2-c2ccc(F)cc2)c1=O)N1CCCc2ccccc21	-	?	-	-	-	-
COc1ccc(C(=O)CC(=O)C(=O)Nc2cccc([N+](=O)[O-])c2C)cc1	-	-	-	-	?	10µM

Compound activity deposited in PubChem BioAssay by National Center for Advancing Translational Sciences (NCATS).
